Structures are written as SMILES. Values joined by “and” are separate entries in the source; they are usually repeats but may differ in a detail not shown here. Equal values may be shown once. The campaign covered roughly 16,000 compounds. About 2,600 (16%) were called active. Inconclusive results (about 20%) are left out. A selection follows. Values without a mark were called inactive. Calls follow the shape of the dose curve; as a rule, active = well fitted curve in the direction sought with a large enough effect; inconclusive = small, poorly fitted or top-dose-only effect, or effect the other way; inactive = no such curve, though single readings can be large or run the other way. Square brackets hold non-standard residues; d marks the D form. Peptide text beside a SMILES is read from it.
% is scaled to controls: 0 for no effect and ±100 for the full control effect.

The target in the assay is Cytochrome P450 2D6 (Homo sapiens) (UniProt P10635). Put plainly: Cytochrome panel assay with activity outcomes. The note with it: recombinant CYP, pro-luciferin dealkylation, luminescence, p450-cyp2d6; series mostly up to 57.1 µM.
Sequence of Cytochrome P450 2D6 (Homo sapiens) (P10635 whole entry, looked up): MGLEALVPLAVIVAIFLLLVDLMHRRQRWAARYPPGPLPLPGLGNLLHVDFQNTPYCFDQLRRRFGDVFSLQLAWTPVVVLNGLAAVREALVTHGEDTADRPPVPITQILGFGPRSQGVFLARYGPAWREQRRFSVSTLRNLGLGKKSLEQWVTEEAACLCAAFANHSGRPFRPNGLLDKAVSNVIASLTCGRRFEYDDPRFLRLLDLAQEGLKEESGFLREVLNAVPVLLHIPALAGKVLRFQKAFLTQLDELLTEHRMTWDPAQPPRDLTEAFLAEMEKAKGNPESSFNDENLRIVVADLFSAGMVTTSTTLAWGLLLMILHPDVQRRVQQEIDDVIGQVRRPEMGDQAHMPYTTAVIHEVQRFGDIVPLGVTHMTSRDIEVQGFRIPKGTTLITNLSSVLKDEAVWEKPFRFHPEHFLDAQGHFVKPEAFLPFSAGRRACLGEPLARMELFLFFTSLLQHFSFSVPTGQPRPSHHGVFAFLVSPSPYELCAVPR
Regarding `NCC[C@H](O)C(=O)N[C@H]1C[C@@H](N)[C@@H](O[C@H]2O[C@@H](CN)[C@@H](O)[C@@H](O)[C@@H]2O)[C@@H](O)[C@@H]1O[C@H]1O[C@@H](CO)[C@@H](O)[C@@H](N)[C@@H]1O`, the AC50 result is “inactive”.
Same read-out and setting: to `COc1ccccc1CNC(=O)C1CCN(S(=O)(=O)N2CC(C)CC(C)C2)CC1` (stereo not given) belongs “inactive”.
Turning to `Nc1nc2n[nH]nc2c(=O)[nH]1`, the activity, negative = inhibition was -3.06% [at 25.6 µM].
Consider `O=c1c(-c2ccc(O)cc2)coc2cc(O)cc(O)c12`, for which the AC50 entry was “inactive”.
Take `CN1C(=O)CC[C@@H]1c1cccnc1`: the AC50 result was “inactive”.
On the same count and under the same terms, for `COc1ccc(-n2c(=O)c(-c3cccc(Cl)c3)nc3cncnc32)cc1` the value was “inactive”; for `Cc1cccc(C)c1-n1c(SCC(=O)NCc2ccco2)nc2ccccc2c1=O`, 28.2 µM (active); for `COc1cccc(-c2nccc(N(C)Cc3ccco3)n2)c1`, 1.26 µM (active).
Same read-out and setting: to `O=C(CCn1nc(-c2ccc(Cl)cc2)ccc1=O)NCc1ccccn1` belongs “inactive”; to `O=C(c1cc(-c2ccncc2)nc2ccccc12)N1CCN(c2ccc(N3CCOCC3)nn2)CC1`, “inactive”; to `CCOc1cc(NC(=S)NCC2CCCO2)c(OCC)cc1NC(=O)c1ccccc1C` (stereo not given), “inactive”.
The same measure, in the same setting: to `COc1ncc2nc(-c3ccc(F)cc3)c(=O)n(C)c2n1` belongs “inactive”; to `CCN(CC)c1ccc(NC(=O)c2cnn(CC)c2)cc1`, “inactive”.
For `CN(C)CCNCCN`, the activity, negative = inhibition was 8.7% [at 11.4 µM].
Take `Cc1nc2cncnc2n(Cc2ccccc2)c1=O`: the AC50 entry was “inactive”.
Same read-out and setting: to `COCCNc1nc(SCc2ccccc2)nc2sc3c(c12)CCC3` belongs “inactive”.
Still for that read-out and setting: for `N#C/C(=C/N1CCOCC1)c1ccccc1` the value was “inactive”; for `COc1ccc(/C=N/n2c(C)nnc2C)c(OC)c1`, “inactive”.
For `CO[C@H]1COC(=O)C/C=C\[C@H](C)COC(=O)[C@@H](OCc2ccccc2)/C=C\[C@@H]1C`, the activity, negative = inhibition was -13.9% [at 11.4 µM].
As to `O=C(O)CCc1ccc(-c2ccccc2)[nH]1`, the activity, negative = inhibition was 3.02% [at 11.4 µM].
With `NNC(=O)[C@@H](O)[C@H](O)[C@H](O)CO`, the activity, negative = inhibition is 17.4% [at 11.4 µM].
As for `CC(=O)OC[C@@H]1O[C@@H](O/N=C2/C[C@@H](O)[C@@H](O)[C@@H]3[C@@H]4C(=O)N(Cc5ccc6c(c5)OCO6)C(=O)[C@H]4CC[C@H]23)[C@H](OC(C)=O)[C@H](OC(C)=O)[C@@H]1OC(C)=O`, the concentration at half-maximal activity (AC50) was 3.16 µM (active).
Still for that read-out and setting: to `CCCC1S/C(=N/N=C/c2ccc(OC)cc2)N(Cc2ccc(OC)cc2)C1=O` (stereo not given) belongs “inactive”.
Still for that read-out and setting: to `COCCn1c(=O)c(-c2ccc(Cl)cc2)nc2cnc(N3CCOCC3)nc21` belongs “inactive”; to `COCCn1c(=O)[nH]c2cc(C(=O)N3CCN(c4ccccc4OC)CC3)ccc2c1=O`, “inactive”.
Same read-out and setting: to `CCNc1ncc2nc(-c3ccccc3)c(=O)n(Cc3ccc(F)cc3)c2n1` belongs “inactive”; to `COc1ccc2[nH]cc(CCNc3ncnc4ccc(-c5cccnc5)cc34)c2c1`, 7.94 µM (active); to `C/C(=N/NC(=O)c1ccc(C)s1)c1cccc(NC(=O)COc2ccc(Cl)cc2C)c1`, “inactive”.
Take `CNc1csc(C)c(C)c1=O`: the AC50 entry was “inactive”.
On the same count and under the same terms, to `Cc1nnc(NC(=O)CSc2ncnc3c2cnn3-c2ccccc2C)s1` belongs “inactive”; to `CC(C(=O)NCc1ccc2c(c1)OCO2)N1c2cccc3cccc(c23)S1(=O)=O` (stereo not given), 10 µM (active); to `N#Cc1cccc(-c2cc(-n3ccnc3)ncn2)c1`, “inactive”.
Still for that read-out and setting: for `O=c1cnc2cnc(N3CCOCC3)nc2n1C1CC1` the value was “inactive”; for `COCCn1c(=O)c(-c2cn(C)c3ccccc23)nc2cnc(Oc3ccc(OC)cc3)nc21`, “inactive”.
Same read-out and setting: for `CCC(=O)NC(Nc1sc2c(c1C(=O)OC)CCCC2)(C(F)(F)F)C(F)(F)F` the value was “inactive”; for `CN1CCN(c2ncc3nc(-c4cccc(C#N)c4)c(=O)n(CCC#N)c3n2)CC1`, “inactive”.
In the case of `C[C@@H](C(=O)O)/C(=C/c1ccc2c(c1)OCO2)C(=O)O`, the activity, negative = inhibition was 14.3% [at 11.4 µM].
On to `COc1ccc(-c2ccc(N)[n+](CCCC(=O)O)n2)cc1`, for which the AC50 entry is “inactive”.
For `COc1cc(OC)c(C2C(C(=O)O)c3ccccc3C(=O)N2C)cc1OC` (stereo not given), the AC50 result was “inactive”.
Still for that read-out and setting: to `c1csc(CNc2ccnc(-c3ccoc3)n2)c1` belongs 3.16 µM (active); to `Cc1ccc(-n2c(C)cc(C(=O)CSc3n[nH]c(N)n3)c2C)cc1`, “inactive”; to `C=CCn1c(C(C)NC(=O)c2ccccc2)n[nH]c1=S` (stereo not given), “inactive”.
On the same count and under the same terms, for `CC(C)(C)c1nnc(NC(=O)c2cc(-c3ccccc3)nc3ccccc23)s1` the value was “inactive”; for `Cc1cnn(CCC(=O)NNC(=S)Nc2cccc(Cl)c2)c1`, “inactive”; for `Cc1c(NC(=O)CSc2nnc3c4ccccc4n(CCc4ccccc4)c3n2)c(=O)n(-c2ccccc2)n1C`, “inactive”.
Consider `O=C1c2cccc3cccc(c23)C(=O)N1CC1CCN(CC(O)COc2ccc3ccccc3c2)CC1` (stereo not given), for which the concentration at half-maximal activity (AC50) is 0.708 µM (active).
The same measure, in the same setting: to `COCCCNC(=O)c1c(N)n(/N=C/c2ccccn2)c2nc3ccccc3nc12` belongs “inactive”; to `CC(=O)NNC(=O)C(O)(c1ccccc1)c1ccccc1`, “inactive”.
On the same count and under the same terms, for `Cc1sc2ccccc2[n+]1CCC(C)S(=O)(=O)[O-]` (stereo not given) the value was “inactive”; for `O=C(OCCCN1CCCCC1)c1ccc(O)cc1`, 5.62 µM (active); for `CN=C1S/C(=C\c2ccc(Sc3ccc(Cl)cc3)o2)C(=O)N1C`, “inactive”.
Regarding `CCCNC(=O)OC[C@@H]1O[C@H](CCO/N=C(\C)CCN2CCCc3nc(C)c(C)cc32)C=C[C@@H]1Oc1ccc(OC)cc1`, the activity, negative = inhibition is -18.3% [at 11.4 µM].
Regarding `CCOC(=O)c1c(C)[nH]c2ccc3c(c12)CN1CCc2cc(OC)ccc2[C@@H]1O3`, the AC50 entry was “inactive”.
Turning to `O=S(=O)(O)CCCc1cccc2ccccc12`, the activity, negative = inhibition was 7.84% [at 11.4 µM].
On the same count and under the same terms, for `CC(C)=C[C@H]1[C@@H](COC(=O)c2ccccc2Cl)C1(C)C` the value was -3.97% [at 11.4 µM]; for `CC(C)=CCC/C(C)=C/CO/N=C1/C[C@@H](O)[C@@H](O)[C@@H]2[C@@H]3C(=O)N(Cc4ccc5c(c4)OCO5)C(=O)[C@H]3CC[C@@H]12`, -7.94% [at 11.4 µM].
Turning to `Clc1ccc(-c2nnc(-c3ccco3)o2)cc1`, the AC50 result was “inactive”.
Still for that read-out and setting: for `CCOC(=O)CCCNC(=O)c1cncc(Br)c1` the value was “inactive”.
On to `Cc1ccc(C(=O)N2CCN(c3ccc(C(F)(F)F)cn3)CC2)cc1`, for which the AC50 result was “inactive”.
With `NS(=O)(=O)c1ccc(N=Nc2c(O)c(C(=O)O)cc3ccccc23)cc1`, the activity, negative = inhibition is 14.9% [at 11.4 µM].
As for `COc1cccc(OC)c1/C(O)=C(\C#N)c1nc2ccccc2[nH]1`, the AC50 entry was “inactive”.
Take `CC(C)CN1CCC2(CC1)CCN(S(=O)(=O)c1ccccc1)CC2`: the AC50 was 1 µM (active).
On the same count and under the same terms, for `COc1cc(OC)c2nc(C)c3c(c2c1)N(c1ccc(O)cc1)CC3` the value was 3.16 µM (active); for `COc1ccc(-c2nnn(CC(=O)N(CC(=O)NCCC(C)C)Cc3cccs3)n2)cc1OC`, 11.2 µM (active); for `CS(=O)(=O)Nc1cccc(-c2nccc(-n3ccnc3)n2)c1`, 12.6 µM (active).
On the same count and under the same terms, to `CC(=O)N(/N=C/c1cccc(C)c1)c1nc(-c2ccc(Br)cc2)cs1` belongs “inactive”; to `COc1cc(C2C(C(=O)c3cccs3)=C(O)C(=O)N2Cc2ccco2)cc(OC)c1OC` (stereo not given), “inactive”.
On the same count and under the same terms, for `CSCC[C@H](C=O)NC(=O)[C@H](CC(C)C)NC(=O)[C@H](CC(C)C)NC(C)=O` (Ac-Leu-Leu-[dM]-aldehyde) the value was “inactive”.
For `COc1ccc(-c2cc(C(F)(F)F)nc(N3CCCCC3)n2)cc1OC`, the AC50 result was “inactive”.
The same measure, in the same setting: to `Cc1cccc(NC(=O)Cn2c(=O)oc3ccccc32)c1` belongs 3.16 µM (active); to `O=C(CSCc1ccccc1)Nc1ccc(S(=O)(=O)N2CCOCC2)cc1`, 6.31 µM (active).
Same read-out and setting: to `Cc1nn(Cc2ccc(Cl)cc2)c(C)c1NC(=O)Cn1nc([N+](=O)[O-])c(Cl)c1C` belongs “inactive”.
The same measure, in the same setting: to `N#CC(=C1CCCC1)c1nc(-c2ccccc2)cs1` belongs “inactive”; to `O=C(c1ccc2ncsc2c1)N1CCN(c2ccc(O)cc2)CC1`, “inactive”.
On to `CN1CC[C@@]2(CCCN(C(=O)c3cc(C(F)(F)F)cc(C(F)(F)F)c3)C2)C1`, for which the AC50 entry was “inactive”.
The same measure, in the same setting: for `c1ccc(-c2n[nH]c(-c3ccccc3)c2-c2nc3ccccc3[nH]2)cc1` the value was “inactive”; for `CCCNC(=S)Nc1ccc(Br)cc1`, “inactive”.
Still for that read-out and setting: for `C[C@@H](CCc1ccccc1)NC[C@H](O)c1ccc(O)c(C(N)=O)c1` the value was 3.98 µM (active) and 2 µM (active); for `Cc1cc(C)nc(Nc2n[nH]c(COc3cccc4ccccc34)n2)n1`, “inactive”; for `COc1ccccc1NC(=S)NC(=O)c1ccc(-c2ccc(Cl)cc2)o1`, “inactive”.
Same read-out and setting: to `COc1ccc2c(c1OC)C(=O)OC2[C@H]1c2c(cc3c(c2OC)OCO3)CCN1C` (stereo not given in full) belongs 10 µM (active).
Take `Cc1cc(CNC(=O)[C@@H]2C[C@H]2[C@@H](NP(=O)(c2ccccc2)c2ccccc2)c2ccccc2)nn1C`: the AC50 result was “inactive”.
Still for that read-out and setting: for `CN(C)/C=C/C(=O)c1ccc(F)cc1` the value was “inactive”.
`C/C(=N\OC(=O)c1ccc(F)cc1)c1nccs1`: the concentration at half-maximal activity (AC50) is 12.6 µM (active).
On to `CSc1nnc(-c2sccc2OCc2ccccc2)n1C`, for which the AC50 entry was “inactive”.
Turning to `CC(C)N(Cc1ccccc1)S(=O)(=O)c1n[nH]c(C(C)(C)C)n1`, the activity, negative = inhibition was 14.9% [at 11.4 µM].
With `CC(C)[C@H]1C(=O)C(C(N)=O)=C(O)[C@]2(O)C(=O)C3=C(O)c4c(O)ccc(N(C)C)c4C[C@H]3C[C@@H]12`, the AC50 entry is “inactive”.
Still for that read-out and setting: for `O=c1c(Cc2ccccc2)c(O)nc2n1CCS2` the value was “inactive”.
On the same count and under the same terms, for `Clc1ccc(COC(Cn2ccnc2)c2ccc(Cl)cc2Cl)c(Cl)c1` (stereo not given) the value was 1 µM (active); for `O=C(c1csnn1)N1CCC2(CC1)CCN(c1ccncc1)CC2`, “inactive”.
On the same count and under the same terms, for `CC(N)=NCCCC[C@H](N)C(=O)O` the value was “inactive”; for `CN1CCN(C(=O)c2ccc3c(=O)n4c(nc3c2)CCCCC4)CC1`, “inactive”.
As for `CCCCn1nnnc1SCC(=O)N1CCCC1`, the AC50 entry is “inactive”.
The same measure, in the same setting: for `COc1ccc(C2CC(=O)CC(=O)C2n2cncn2)cc1` (stereo not given) the value was “inactive”; for `O=c1c2ccccc2nc2n1C(CSc1ccc(F)cc1)CN2` (stereo not given), “inactive”; for `Cc1cc(C(=O)OC2CCOC2=O)c2ccccc2n1` (stereo not given), “inactive”.
Same read-out and setting: for `CCN(CC)C(=O)C1CCCN(c2ccc([N+](=O)[O-])cc2/C=N/NC(=O)c2ccc([N+](=O)[O-])cc2)C1` (stereo not given) the value was “inactive”.
On to `Cc1nc(SCc2cccc(Oc3ccccc3)c2)n[nH]1`, for which the AC50 is 14.1 µM (active).
Same read-out and setting: to `O=C(Cc1ccccc1)NC(=S)Nc1cc(C(F)(F)F)ccc1Cl` belongs “inactive”; to `O=c1cc(N2CCC(Cc3ccccc3)CC2)[nH]c(=O)n1C1CCCCC1`, “inactive”.
